# From publication PMC5540273 (PLoS ONE, 2017)
# How the values were obtained:
# Conditions in all cases: concentration: 1 μM, replicates: in singlicate; n = 1
# MTOR = system: MTOR
# MUSK = system: MUSK
# MYLK2 = system: MYLK2
# MYLK4 = system: MYLK4
# MYLK = system: MYLK
# MYO3A = system: MYO3A
# MYO3B = system: MYO3B
# NDR1 = system: T1, NDR1
# T1 construct: gene STK38
# NDR2 = system: NDR2
# NEK10 = system: NEK10
# 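Also: KINOMEscan kinase panel screen.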
SMILES,%Inh (MTOR),%Inh (MUSK),%Inh (MYLK2),%Inh (MYLK4),%Inh (MYLK),%Inh (MYO3A),%Inh (MYO3B),%Inh (NDR1),%Inh (NDR2),%Inh (NEK10)
Cc1ccc(C(=O)N2CC[C@@H](O)C2)cc1-n1c(C)cc(OCc2ccc(F)cc2F)c(Br)c1=O,45%,9%,0%,0%,0%,0%,0%,26%,0%,0%
c1ccc(-c2n[nH]cc2Nc2ccnc3ccccc23)nc1 [GW694077],11%,7%,0%,99.9%,22%,25%,0%,0%,4%,95.7%
Cc1ccc(C)c(NC(=O)NC2CCN(c3ccnc(Nc4ccc(F)cc4)n3)C2)c1 (stereo not shown) [GSK1379720],15%,5%,0%,0%,2%,5%,0%,0%,0%,9%
O=C(NC1CCN(c2ccnc(Nc3ccc(F)cc3)n2)C1)c1cc2ccccc2s1 (stereo not shown) [GSK1379716],25%,21%,4%,5%,36%,36%,0%,8%,0%,19%
Cn1cc(-c2ccc3c(c2)CCN3C(=O)Cc2cccc(Cl)c2)c2c(N)ncnc21 [GSK2606590],0%,29%,71%,0%,8%,43%,21%,0%,0%,18%
COCCOCCOc1cc2ncc3c4ccc(C#N)cc4[nH]c3c2cc1OC,0%,6%,54%,72%,33%,10%,0%,60%,0%,0%
CNC(=O)c1ccccc1Nc1nc(Nc2ccc(N3CCOCC3)cc2)ncc1Cl.Cl [GSK1576028],8%,74%,74%,99.9%,94%,48%,0%,97.9%,91.3%,24%
FC(F)(F)c1ccc(/C=C/c2cncnc2Nc2ccc3[nH]c(Cc4ccccc4)nc3c2)cc1 [GW709199],28%,15%,2%,25%,15%,0%,30%,21%,0%,0%
c1ccc(-c2cnc3nccnn23)cc1 [AH20685],2%,2%,0%,0%,0%,0%,0%,0%,0%,0%
CC(=O)N1CCN(c2ccc(Nc3nccc(-c4sc(C(C)C)nc4-c4cccc(NS(=O)(=O)c5cccc(Cl)c5)c4)n3)cn2)CC1 [GSK1660437],3%,14%,0%,0%,7%,12%,49%,14%,0%,0%
